In PubChem BioAssay AID1159580 (chemical genetic matrix, 2015):
Out of some 5,500 compounds screened, about 2,000 (36%) were called active. Not shown: some 18% with an inconclusive outcome. Cut-off read from the data, not from the text of the source: active = normalized growth mostly below about 0.91 (no sharp cut-off); inconclusive = no clear call, values can overlap the other calls; inactive = mostly above about 0.92. The list shows a part of the results.

Test: chemical genetic growth profiling, strain panel (AID 1159580);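 note: tested at 20 µM; growth read once vehicle control cultures reached saturation at 30 °C; 1 = growth at the plate median or of vehicle wells; lower values mean less growth of the strain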
Settings: growth OD

Measured: normalized growth

COc1ccc(CC(=O)c2ccc(O)cc2O)cc1
inactive: S. cerevisiae deletion strains, locus YKL068W, stronger effect = lower value 0.98 | S. cerevisiae deletion strains, locus YKL085W, strain MDH1 (second series), stronger effect = lower value 0.992 | S. cerevisiae deletion strains, locus YKL085W, strain MDH1, stronger effect = lower value 0.992 | S. cerevisiae deletion strains, locus YKL160W, strain elf1, stronger effect = lower value 0.938 | S. cerevisiae deletion strains, locus YKL190W, strain CNB1, stronger effect = lower value 0.975 | S. cerevisiae deletion strains, locus YKR026C, strain gcn3, stronger effect = lower value 0.988 | S. cerevisiae deletion strains, locus YKR091W, strain srl3, stronger effect = lower value 0.988 | S. cerevisiae deletion strains, locus YLL001W, strain dnm1, stronger effect = lower value 0.944 | S. cerevisiae deletion strains, locus YLL026W, stronger effect = lower value 0.993 | S. cerevisiae deletion strains, locus YLL041C, strain sdh2, stronger effect = lower value 0.99 | S. cerevisiae deletion strains, locus YLR027C, strain aat2, stronger effect = lower value 0.997 | S. cerevisiae deletion strains, locus YLR039C, strain RIC1, stronger effect = lower value 0.686 | S. cerevisiae deletion strains, locus YLR058C, strain SHM2, stronger effect = lower value 0.946 | S. cerevisiae deletion strains, locus YLR102C, strain apc9, stronger effect = lower value 0.966 | S. cerevisiae deletion strains, locus YLR113W, strain HOG1, stronger effect = lower value 0.938 | S. cerevisiae deletion strains, locus YLR221C, strain rsa3, stronger effect = lower value 0.955 | S. cerevisiae deletion strains, locus YLR258W, strain gsy2, stronger effect = lower value 0.984 | S. cerevisiae deletion strains, locus YLR262C, strain YPT6, stronger effect = lower value 0.669 | S. cerevisiae deletion strains, locus YLR268W, strain sec22, stronger effect = lower value 0.931 | S. cerevisiae deletion strains, locus YLR320W, strain mms22, stronger effect = lower value 0.895 | S. cerevisiae deletion strains, locus YLR330W, strain CHS5, stronger effect = lower value 0.923 | S. cerevisiae deletion strains, locus YLR342W, strain FKS1 (second series), stronger effect = lower value 0.864 | S. cerevisiae deletion strains, locus YLR342W, strain FKS1, stronger effect = lower value 0.972 | S. cerevisiae deletion strains, locus YLR357W, strain rsc2, stronger effect = lower value 1.01 | S. cerevisiae deletion strains, locus YLR370C, strain arc18, stronger effect = lower value 0.978 | S. cerevisiae deletion strains, locus YLR384C, strain iki3, stronger effect = lower value 0.999 | S. cerevisiae deletion strains, locus YML016C, strain PPZ1, stronger effect = lower value 0.976 | S. cerevisiae deletion strains, locus YML032C, strain rad52, stronger effect = lower value 0.938 | S. cerevisiae deletion strains, locus YML120C, strain ndi1, stronger effect = lower value 0.988 | S. cerevisiae deletion strains, locus YML124C, strain tub3, stronger effect = lower value 0.981 | S. cerevisiae deletion strains, locus YMR058W, strain fet3, stronger effect = lower value 0.969 | S. cerevisiae deletion strains, locus YMR078C, strain ctf18, stronger effect = lower value 0.956 | S. cerevisiae deletion strains, locus YMR125W, strain sto1, stronger effect = lower value 0.997 | S. cerevisiae deletion strains, locus YMR129W, stronger effect = lower value 0.993 | S. cerevisiae deletion strains, locus YMR205C, strain PFK2, stronger effect = lower value 0.92 | S. cerevisiae deletion strains, locus YMR223W, strain ubp8, stronger effect = lower value 0.952 | S. cerevisiae deletion strains, locus YMR231W, strain pep5, stronger effect = lower value 0.968 | S. cerevisiae deletion strains, locus YMR307W, strain GAS1, stronger effect = lower value 0.688 | S. cerevisiae deletion strains, locus YNL067W, strain RPL9B, stronger effect = lower value 0.945 | S. cerevisiae deletion strains, locus YNL128W, strain TEP1, stronger effect = lower value 0.98 | S. cerevisiae deletion strains, locus YNL153C, strain GIM3, stronger effect = lower value 0.978 | S. cerevisiae deletion strains, locus YNL183C, strain NPR1, stronger effect = lower value 0.91 | S. cerevisiae deletion strains, locus YNL209W, strain ssb2, stronger effect = lower value 0.998 | S. cerevisiae deletion strains, locus YNL233W, strain BNI4, stronger effect = lower value 0.935 | S. cerevisiae deletion strains, locus YNL248C, strain rpa49, stronger effect = lower value 0.987 | S. cerevisiae deletion strains, locus YNL250W, strain rad50, stronger effect = lower value 1.02 | S. cerevisiae deletion strains, locus YNL271C, strain bni1, stronger effect = lower value 0.964 | S. cerevisiae deletion strains, locus YNL298W, strain CLA4, stronger effect = lower value 0.949 | S. cerevisiae deletion strains, locus YNL322C, strain KRE1 (second series), stronger effect = lower value 0.971 | S. cerevisiae deletion strains, locus YNL322C, strain KRE1, stronger effect = lower value 0.952 | S. cerevisiae deletion strains, locus YNR049C, strain mso1, stronger effect = lower value 0.986 | S. cerevisiae deletion strains, locus YNR052C, strain pop2, stronger effect = lower value 0.973 | S. cerevisiae deletion strains, locus YOL012C, strain htz1 1.38 | S. cerevisiae deletion strains, locus YOR001W, strain rrp6, stronger effect = lower value 0.998 | S. cerevisiae deletion strains, locus YOR061W, strain CKA2, stronger effect = lower value 0.983 | S. cerevisiae deletion strains, locus YOR069W, strain VPS5, stronger effect = lower value 0.965 | S. cerevisiae deletion strains, locus YOR070C, strain gyp1, stronger effect = lower value 0.962 | S. cerevisiae deletion strains, locus YOR080W, strain dia2, stronger effect = lower value 0.999 | S. cerevisiae deletion strains, locus YOR083W, strain WHI5, stronger effect = lower value 0.946 | S. cerevisiae deletion strains, locus YOR106W, strain vam3, stronger effect = lower value 0.952 | S. cerevisiae deletion strains, locus YOR136W, strain idh2, stronger effect = lower value 0.972 | S. cerevisiae deletion strains, locus YOR144C, strain elg1, stronger effect = lower value 0.966 | S. cerevisiae deletion strains, locus YOR231W, strain MKK1, stronger effect = lower value 0.953 | S. cerevisiae deletion strains, locus YOR265W, strain rbl2, stronger effect = lower value 0.974 | S. cerevisiae deletion strains, locus YOR270C, strain vph1, stronger effect = lower value 0.84 | S. cerevisiae deletion strains, locus YOR290C, strain snf2, stronger effect = lower value 0.929 | S. cerevisiae deletion strains, locus YOR316C, strain cot1, stronger effect = lower value 0.966 | S. cerevisiae deletion strains, locus YPL078C, strain atp4, stronger effect = lower value 0.911 | S. cerevisiae deletion strains, locus YPL106C, strain sse1, stronger effect = lower value 1.02 | S. cerevisiae deletion strains, locus YPL240C, strain hsp82, stronger effect = lower value 0.978 | S. cerevisiae deletion strains, locus YPL256C, strain CLN2, stronger effect = lower value 0.969 | S. cerevisiae deletion strains, locus YPR119W, strain clb2, stronger effect = lower value 0.975 | S. cerevisiae deletion strains, locus YPR141C, strain kar3, stronger effect = lower value 0.983 | S. cerevisiae deletion strains, locus YPR167C, strain met16, stronger effect = lower value 0.97 | S. cerevisiae deletion strains, strain wtn01, stronger effect = lower value 0.919 | S. cerevisiae strains, strain wild type, stronger effect = lower value 0.95
active: S. cerevisiae deletion strains, locus YKR001C, strain vps1, stronger effect = lower value 0.766 | S. cerevisiae deletion strains, locus YLR262C, strain YPT6 (second series), stronger effect = lower value 0.768 | S. cerevisiae deletion strains, locus YLR371W, strain rom2, stronger effect = lower value 0.86 | S. cerevisiae deletion strains, locus YLR418C, strain cdc73, stronger effect = lower value 0.744 | S. cerevisiae deletion strains, locus YNL071W, strain lat1, stronger effect = lower value 0.851 | S. cerevisiae deletion strains, locus YNL307C, strain MCK1, stronger effect = lower value 0.699 | S. cerevisiae deletion strains, locus YOL147C, strain pex11, stronger effect = lower value 0.908 | S. cerevisiae deletion strains, locus YOR184W, strain ser1, stronger effect = lower value 0.831 | S. cerevisiae deletion strains, locus YPL051W, strain arl3, stronger effect = lower value 0.885 | S. cerevisiae deletion strains, locus YPR163C, strain tif3, stronger effect = lower value 0.752
